Test results taken from PubChem BioAssay (NCI).
Where “and” joins values, the source holds several entries; their conditions need not be identical. Identical values can stand only once. About 83,000 compounds went through this panel and 20% of them were active in at least one assay; those are over-represented in the sample as a whole.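 Results are percent growth after 48 hours of single-concentration exposure. 100 means growth as in untreated cells, lower positive values show inhibition; negative values down to -100 show cell death.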 A number with no mark means an inactive call. Calls of active or inactive are those of the source. How the source made its calls: active means growth percent below 10; inactive means the rest.

Legend:
Experiment in all cases: NCI-60 one-dose screen, 48 h (100 = growth as untreated, 0 = no growth, -100 = all killed)
Conditions in all cases: 10 µM unless noted
[1] = system: HCT-15 colon
[2] = system: HT29 colon
[3] = system: SNB-75 CNS
[4] = system: SNB-19 CNS
[5] = system: U251 CNS
[6] = system: PC-3 prostate
[7] = system: SK-MEL-5 melanoma
[8] = system: UACC-62 melanoma
[9] = system: LOX IMVI melanoma
[10] = system: SK-MEL-28 melanoma

Compound	growth [1]	growth [2]	growth [3]	growth [4]	growth [5]	growth [6]	growth [7]	growth [8]	growth [9]	growth [10]
CC12OC(CC(O)C1O)n1c3ccccc3c3c4c(c5c6ccccc6n2c5c31)C(=O)N(CCN1CCOCC1)C4=O (stereo not given)	9.81% (active)	2.31% (active)	-5.19% (active)	8.99% (active)	3.67% (active)	7.32% (active)	-44.5% (active)	-52% (active)	-61.1% (active)	34.6%
CCN(C(=O)N1CCN(c2cc3c(cc2F)c(=O)c(C(=O)O)cn3C2CC2)CC1)c1nc(-c2ccccc2)cs1	9.62% (active)	10.9%	31.3%	22.5%	20.7%	11.5%	11.7%	13.1%	-11.1% (active)	41.8%
COc1ccccc1/C=C1\COc2ccc(O)cc2C1=O	48.7%	51.6%	96%	90.6%	62.3%	75.8%	66.5%	69.1%	34.6%	101%
C#CCOc1cccc(Nc2ncc3ncn(C4CCN(C(=O)CCl)C4)c3n2)c1 (stereo not given)	6.97% [6.25 µM] (active)	23.4% [6.25 µM]	72.6% [6.25 µM]	64.6% [6.25 µM]	43.2% [6.25 µM]	74.9% [6.25 µM]	39.1% [6.25 µM]	44.8% [6.25 µM]	-55.1% [6.25 µM] (active)	78% [6.25 µM]
CCCCC(NC(=O)CN1C(=O)/C(=C/C(C)=C/c2ccccc2)SC1=S)C(=O)O (stereo not given)	108%	120%	98.7%	95.7%	110%	107%	101%	92.7%	94.7%	104%
COc1cc(/C=C(/c2ccccc2)[N+](=O)[O-])c(OC)c2c1OCO2	-30% (active)	1.28% (active)	-92.6% (active)	-17.1% (active)	-92.9% (active)	-50.5% (active)	-40.9% (active)	-29.2% (active)	-87.6% (active)	-12.1% (active)
COc1ccc(-c2cc3cnc4ccccc4c3oc2=O)cc1	92.3%	96.8%	104%	99%	94%	92.5%	104%	96.5%	97.6%	100%
Nc1nc(Nc2cccnc2)sc1C(=O)c1ccccc1F	27.7%	35.9%	30.3%	43.1%	42%	43.2%	30.1%	42.4%	29.8%	65.9%
Nc1ccc(S(=O)(=O)c2ccc(N)cc2)cc1	114% and 106%	106% and 98.1%	87.8%	100% and 104%	94.6% and 106%	85.2% and 94.1%	92.8% and 108%	98.7% and 104%	94.6% and 102%	114% and 102%
CCOC(=O)c1nnn(Cc2cc(=O)oc3c2ccc2ccccc23)c1C	104%	96.7%	91.6%	98.2%	104%	89.2%	101%	98.7%	101%	109%
CSc1nnc(-c2cc3c([nH]c4ccccc43)c(-c3cccc(O)c3)n2)n1-c1ccc(C)cc1	23.2%	8.92% (active)	30.1%	54.3%	29.4%	25.8%	13.5%	40.1%	29.3%	9.42% (active)
